In the library only some 1.4% were active in any assay of this set; here they are far more common.
KCNH2 3.1 block: qHTS for Inhibitors of KCHN2 3.1: Mutant qHTS; U2OS KCNH2 3.1, thallium flux FluxOr; active compounds read low; activity change, % (tested at about 1.8 µM); hit rate 0.95% among 340,000; AID 720553, 2013;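 active = maximum activity change below -70%; inconclusive = maximum activity change from -70% to -50%; inactive = maximum activity change above -50%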;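 note: thallium influx rate constant from kinetic fluorescence after stimulation buffer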
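Channel expression came from 3.1 mutant virus (1.77 x 10^8 /mL) applied to suspended U2OS cells for 4 h. Flux was tracked with FluxOr dye plus Red40 quencher, and kinetic rate constants normalized to controls.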
GRP78 ERSR act: qHTS for Inducers of the Endoplasmic Reticulum Stress Response (ERSR) in Human Glioma: qHTS; U87-MG GRP78 promoter luciferase reporter, 16 h; Potency, µM, most hits filed as activators; hit rate 0.02% among 420,000; note: series mostly up to about 76 µM; nearly all actives have a fitted effect of over 35% in size
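Stably transfected U87-MG human glioma cells carrying a GRP78-based luminescent sensor were seeded at 1000 cells/well, pin-dosed with compounds and incubated 16 h. Luciferase reagent was then added, and end-point luminescence was read after 10 min at room temperature.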
PTHR1 agonist: qHTS for PTHR1 Agonists: Primary Screen | HEK293 GP2 PTHR1 cells, GloSensor cAMP luminescence, 1 h | Potency, µM (series often up to 115 µM), actives largely listed as activators | hit rate 0.075% among 410,000 | AID 743266, 2014; note: nearly all actives have a fitted effect of over 55% in size
Target sequence (Q03431 whole entry, looked up): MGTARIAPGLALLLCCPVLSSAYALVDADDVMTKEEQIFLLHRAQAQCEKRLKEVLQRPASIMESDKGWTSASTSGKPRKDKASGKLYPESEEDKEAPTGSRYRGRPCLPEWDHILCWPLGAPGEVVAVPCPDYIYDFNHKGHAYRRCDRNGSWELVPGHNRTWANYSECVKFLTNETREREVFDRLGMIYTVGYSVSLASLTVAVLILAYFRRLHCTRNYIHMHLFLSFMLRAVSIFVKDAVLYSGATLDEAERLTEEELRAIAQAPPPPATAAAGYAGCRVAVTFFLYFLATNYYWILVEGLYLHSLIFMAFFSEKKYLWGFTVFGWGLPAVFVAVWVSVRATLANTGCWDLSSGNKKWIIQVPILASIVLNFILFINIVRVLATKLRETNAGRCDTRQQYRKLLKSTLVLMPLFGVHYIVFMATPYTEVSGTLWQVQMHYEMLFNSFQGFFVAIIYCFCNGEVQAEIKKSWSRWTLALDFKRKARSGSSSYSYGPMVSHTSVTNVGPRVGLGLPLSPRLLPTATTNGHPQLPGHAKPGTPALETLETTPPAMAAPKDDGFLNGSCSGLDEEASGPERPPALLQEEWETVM
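HEK-293-derived GP2 cells expressing PTHR1 and a GloSensor cAMP reporter, 3,000/well, plated overnight, given luciferin plus IBMX (each 0.5 mM as added) for 1 h at 37 °C, then compound for 1 h at 37 °C. Luminescence was read after 15 min at room temperature.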
KCNH2 WT inh: qHTS for Inhibitors of KCHN2 3.1: Wildtype qHTS. hit rate 0.37% among 340,000. Voltage-gated inwardly rectifying potassium channel KCNH2 (Homo sapiens), Q12809. U2OS, BacMam KCNH2, thallium flux FluxOr; active compounds read low. activity change, % at 1.84 µM. AID 720551, 2013;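 active = maximum activity change below -70%; inconclusive = maximum activity change between -70% and -50%; inactive = maximum activity change above -50%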
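U2OS cells transduced with wild-type KCNH2 virus are loaded with FluxOr dye for 45 min, and thallium flux is measured in kinetic reads before and after stimulation buffer. Rate constants are normalized to DMSO controls.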
RXFP1 antag: qHTS Assay for Antagonists of the Relaxin Receptor RXFP1 | HEK293-RXFP1, relaxin-stimulated cAMP HTRF, 30 min; active compounds read low | hit rate 0.59% among 350,000 | Relaxin receptor 1 (Homo sapiens), Q9HBX9 | AID 1259400, 2018 | activity change, negative = inhibition, % at 57.5 µM;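 active = activity change of -60% or lower, but not beyond a set lower limit; inconclusive = change between -60% and -40%, or beyond the set limit; inactive = change above -40%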
RXFP1 agonist: qHTS Assay for Agonists of the Relaxin Receptor RXFP1 | AID 2676, 2010 | Potency, µM (series often up to 57.5 µM), most hits filed as activators | Relaxin receptor 1 (Homo sapiens), Q9HBX9 | hit rate 0.3% among 370,000 | HEK293T-RXFP1 cAMP TR-FRET, 30 min; response scale: percent of porcine relaxin response, buffer zero; note: nearly all actives have a fitted effect of over 60% in size
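HEK293 cells stably expressing RXFP1, treated 30 min at 37C with compounds plus PDE4 inhibitor Ro 20174; cAMP measured by HTRF TR-FRET. Normalized to buffer and 29 nM porcine relaxin; EC50 by Hill fit.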
Large screens that a line does not name were inactive. Unless noted, calls come from the whole dose curve; as a rule, active = well fitted curve in the direction sought with a large enough effect; inconclusive = small, poorly fitted or top-dose-only effect, or another doubt; inactive = no such curve, though single readings can be large; an effect the other way counts as inactive or inconclusive.

Cc1ccc(-c2csc(NC(=O)c3cc([N+](=O)[O-])ccc3N3CCOCC3)n2)cc1	KCNH2 WT inh -108
COc1ccc(CN2C(=O)c3cccnc3C2=O)cc1S(=O)(=O)N1CCCCC1C (stereo unspecified)	RXFP1 agonist 7.1µM
CNC(=O)CSc1nnc(-c2ccco2)n1-c1cc(C)ccc1C	KCNH2 WT inh -140
COC(=O)CSc1nc(N)c(C#N)c(-c2ccc(O)cc2)c1C#N	none
CCN(CC)CCOC(=O)c1ccc(NC(=O)/C=C/c2cccs2)cc1	none (no result: KCNH2 WT inh)
CCOC(=O)C1(CCOc2ccccc2)CCN(Cc2ccc(OC)c(O)c2)CC1	KCNH2 3.1 block -112, KCNH2 WT inh -77
Cc1cn2c(-c3cccnc3)nnc2s1	KCNH2 3.1 block -76
COc1ccc(CCN(C)CC(O)COC(c2ccc(F)cc2)c2ccc(F)cc2)cc1OC (stereo unspecified)	KCNH2 3.1 block -112.1, KCNH2 WT inh -144.0
Cn1c(SC(C(=O)Nc2ccc(F)cc2)c2ccccc2)nc2ccccc21 (stereo unspecified)	KCNH2 3.1 block -82.0
Cn1c(=O)c2c(ncn2CCCC(=N)N2CCOCC2)n(C)c1=O	RXFP1 agonist inconclusive
CCCSC(=S)c1c(C)[nH]n(-c2ccccc2)c1=O	RXFP1 antag -70
CN1CCC(N2CCN(C3CN(CCc4ccccc4)S(=O)(=O)C3)CC2)CC1 (stereo unspecified)	none (no result: KCNH2 3.1 block, KCNH2 WT inh, RXFP1 antag, RXFP1 agonist)
CC(C)OCCCNC(=O)C1CCC(CNS(=O)(=O)c2ccccc2)CC1 (stereo unspecified)	KCNH2 3.1 block -85
CCCCOc1cccc(C2/C(=C(\O)c3ccc4c(c3)OCCO4)C(=O)C(=O)N2CCN2CCOCC2)c1 (stereo unspecified)	RXFP1 agonist 25µM
Nc1nc(N)c(-c2cccc(C(F)(F)F)c2)c(Cc2cccc(C(F)(F)F)c2)n1	RXFP1 antag -93 (no result: RXFP1 agonist)
CC(=O)/C=C1\C(=O)N(C)c2ccccc21	none (no result: KCNH2 3.1 block, PTHR1 agonist, KCNH2 WT inh, RXFP1 antag, RXFP1 agonist)
O=S1(=O)C2CC3C=CC2(O3)C(O)C(Cc2ccccc2)N1Cc1cccc(F)c1 (stereo unspecified)	none (no result: KCNH2 3.1 block, PTHR1 agonist, KCNH2 WT inh, RXFP1 antag, RXFP1 agonist)
O=C(Nc1nc(-c2ccccc2)cs1)c1ccc(N2CCOCC2)c([N+](=O)[O-])c1	none
c1ccc(CN2CCC(Nc3nc(-c4cccs4)nc4ccccc34)CC2)cc1	KCNH2 3.1 block -73 (no result: KCNH2 WT inh)
S=C(Nc1ccccc1)Nc1nc2ccccc2n1CCOc1ccc(Br)cc1	none
COc1ccc2[nH]c(CN3CCC(n4nccc4NC(=O)C4CC4)CC3)c(C)c2c1	KCNH2 3.1 block -75.9, KCNH2 WT inh inconclusive
CCN(CC)CC(O)Cn1c(-c2cccc(Cl)c2)nc2cc(C)c(C)cc21 (stereo unspecified)	none (no result: RXFP1 antag)
CCCOC(=O)c1cc(-c2ccc(C=O)o2)ccc1Cl	none
CC1=CC2C(C(O)CC3(C)C2CC(C)C32OCOC23COCO3)C2(C)C/C(=C\O)C(=O)C=C12 (stereo unspecified)	RXFP1 antag -75.7 (no result: KCNH2 3.1 block, RXFP1 agonist)
Cc1ccc(Cl)c(OCCCN(C)Cc2ccccc2)c1	KCNH2 WT inh -70
CCCCOc1cccc(C(=O)Nc2cccc(-c3nc4ncccc4o3)c2C)c1	none (no result: KCNH2 3.1 block, KCNH2 WT inh)
Cn1c(N)c(C(=O)COC(=O)c2ccccc2C(=O)c2ccccc2)c(=O)n(C)c1=O	none
CCN(CC(=O)NCc1cccs1)C(=O)c1cccc(S(=O)(=O)N2CCc3ccccc32)c1	none
CC1(C(=O)N/N=C/c2c(F)c(F)c(F)c(F)c2F)CC1(Cl)Cl (stereo unspecified)	RXFP1 antag -67.6 (no result: RXFP1 agonist)
COc1ccc(-c2nnc(NC(=O)c3ccc(S(=O)(=O)N4CCCc5ccccc54)cc3)o2)cc1	RXFP1 antag -64.7

Screens (PubChem)
